PubChem BioAssay (NCI)
Several values for one entry are separate records, joined by “and”; a condition that tells them apart may be missing. Identical values can stand only once. About 83,000 compounds went through this panel and 20% of them were active in at least one assay; those are over-represented in the sample as a whole.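 Results are percent growth after 48 hours of single-concentration exposure. 100 means growth as in untreated cells, lower positive values show inhibition; negative values down to -100 show cell death.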

Columns and labels:
Assay in all cases: NCI-60 one-dose screen, 48 h (100 = growth as untreated, 0 = no growth, -100 = all killed)
Conditions in all cases: 10 µM unless noted; active = growth percent below 10; inactive = the rest
[1] = system: HCT-15 colon
[2] = system: HT29 colon
[3] = system: SNB-75 CNS
[4] = system: SNB-19 CNS
[5] = system: U251 CNS
[6] = system: PC-3 prostate
[7] = system: SK-MEL-5 melanoma
[8] = system: UACC-62 melanoma
[9] = system: LOX IMVI melanoma
[10] = system: SK-MEL-28 melanoma

Measured: growth

Cc1ccc(C(=O)c2ccc(C)cc2)cc1
inactive: [1] 99.8% and 102% | [2] 95.4% and 102% | [3] 86.4% and 99.5% | [4] 86.9% and 105% | [5] 94.1% and 105% | [6] 95.8% and 92.5% | [7] 95.6% and 100% | [8] 92.7% and 101% | [9] 100% and 90.4% | [10] 111% and 106%

c1ccc2c[n+](Cc3ccc4ccccc4n3)ccc2c1
inactive: [1] 106% | [2] 57.2% | [3] 79.7% | [4] 71.2% | [5] 55.4% | [6] 50.9% | [7] 15.1% | [8] 90% | [9] 88.8% | [10] 87.6%

CCc1ccccc1-n1[nH]c(C)c(C=N)c1=O
inactive: [1] 98.3% | [2] 114% | [3] 101% | [4] 104% | [5] 109% | [6] 94.7% | [7] 104% | [8] 101% | [9] 99.1% | [10] 110%

O=C1C(=O)c2ccccc2C(O)=C1CC=C(Cl)Cl
inactive: [1] 25.8% and 30.7% | [2] 31.4% and 34.8% | [3] 54.3% and 57.4% | [4] 52.9% and 61.9% | [5] 42.5% and 42.8% | [6] 35.3% and 40.9% | [7] 48.4% and 48.1% | [8] 55.7% and 60% | [9] 16.7% and 27.4% | [10] 70.1%

O=C(O)C1CSCN1 (stereo not drawn)
inactive: [1] 109% and 96.3% | [2] 104% | [3] 109% and 73.5% | [4] 105% and 94% | [5] 104% and 97.6% | [6] 99.4% and 112% | [7] 135% | [8] 105% and 96% | [9] 108% and 102% | [10] 117% and 114%

O=[N+]([O-])c1ccc(N2CCN=N2)cc1
inactive: [1] 80% | [2] 88.4% | [3] 89.2% | [4] 94.7% | [5] 88.1% | [6] 73.8% | [7] 93.3% | [8] 68.7% | [9] 73.3% | [10] 93.7%

COc1ccc(CCO)cc1
inactive: [1] 102% | [2] 94.3% | [3] 101% | [4] 100% | [5] 95.5% | [6] 91.9% | [7] 100% | [8] 98.5% | [9] 99.5% | [10] 111%

CCOC(=O)C(N)Cc1cc(I)c(O)c(I)c1 (stereo not drawn)
inactive: [1] 107% and 96.6% | [2] 105% and 104% | [3] 102% and 83.8% | [4] 109% and 95.9% | [5] 104% and 110% | [6] 98.3% and 89.8% | [7] 105% and 108% | [8] 101% and 97% | [9] 110% and 105% | [10] 111% and 116%

CN1C2C=CC(=O)C1C1C(=O)N(c3ccccc3)C(=O)C12 (stereo not drawn)
inactive: [1] 42% | [2] 48.8% | [3] 92.6% | [4] 95.7% | [5] 62.1% | [6] 54.8% | [7] 92% | [9] 38.7% | [10] 95.4%

Nc1ccc(O)c(C(=O)O)c1
inactive: [1] 97.3% and 107% and 99.2% | [2] 111% and 113% and 115% | [3] 74.4% and 97.2% and 94.7% | [4] 91.9% and 104% and 117% | [5] 74.5% and 101% | [6] 89.6% and 105% | [7] 93.4% and 94.1% and 108% | [8] 91.3% and 102% and 84.2% | [9] 84% and 99.5% | [10] 94.7% and 116% and 115%

CCOC(=O)c1csc(N)n1
inactive: [1] 101% and 100% | [2] 103% and 96.8% | [3] 84.5% and 86% | [4] 89.9% and 96.8% | [5] 111% and 86.7% | [6] 95.4% and 94.5% | [7] 108% and 101% | [8] 93.3% and 94.2% | [9] 105% and 99.1% | [10] 98.9% and 106%

CS(=O)(=O)OCC1NC(=O)C(COS(C)(=O)=O)NC1=O (stereo not drawn)
inactive: [1] 91.8% and 88.4% | [2] 85.6% and 81.3% | [3] 56.5% and 100% | [4] 105% and 110% | [5] 95.9% and 93.9% | [6] 88.3% and 82.6% | [7] 96.5% and 103% | [8] 101% and 102% | [9] 94.1% and 90.5% | [10] 115% and 112%

O=c1[nH]c(=O)c2[nH]c(=O)[nH]c2[nH]1
inactive: [1] 99% | [2] 105% | [3] 89.8% | [4] 103% | [5] 101% | [6] 96.2% | [7] 100% | [8] 99.8% | [9] 102% | [10] 98.9%

CC(NC(=O)CCl)c1ccccc1 (stereo not drawn)
inactive: [1] 94.9% | [2] 104% | [3] 85.6% | [4] 103% | [5] 103% | [6] 95.2% | [7] 93.7% | [8] 102% | [9] 98.2% | [10] 111%

CCOC(=O)CN1CCC(C(=O)OCC)CC1
inactive: [1] 125% | [2] 104% | [3] 106% | [4] 110% | [5] 107% | [6] 88.8% | [7] 103% | [9] 99.3% | [10] 108%

CCCCCc1cc[n+](CC(=O)c2ccccc2)cc1
inactive: [1] 99.4% and 103% | [2] 99.7% and 105% | [3] 92.6% | [4] 93.4% and 107% | [5] 103% and 105% | [6] 85.6% and 91.1% | [7] 96% and 89.5% | [8] 98.7% and 101% | [9] 93.8% and 98.6% | [10] 128% and 109%

CCOC(=O)C1=CC(=O)CC(C)(C)O1
inactive: [1] 101% and 103% | [2] 92.6% and 101% | [3] 116% | [4] 104% and 109% | [5] 104% and 99.9% | [6] 88.7% and 105% | [7] 112% | [8] 104% and 106% | [9] 103% and 107% | [10] 119% and 120%
